Sampled rows, rich in hits. Any-hit rate of the full collection: about 18%.
KAT2A inh: qHTS Assay for Inhibitors of GCN5L2; GCN5L2 HAT assay, ThioGlo1 CoA-SH fluorescence; Histone acetyltransferase KAT2A (Homo sapiens), Q92830; AID 504327, 2011; 390,000 tested, 0.21% active; Potency, µM (top dose mostly 58.9 µM), inactives show at the highest dose activity change, negative = inhibition, hits mostly inhibitors
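Preincubate 20nM GCN5L2 with compound 15 min, RT → add 50uM ThioGlo1 + 75uM H3(1-25) + 70uM acetyl-CoA → read fluorescence 0 and 20 min. Primary qHTS; fluorescent artifacts likely.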
PLK1 PBD block: qHTS for Inhibitors of PLK1-PDB (polo-like kinase 1 - polo-box domain): Primary Screen | Serine/threonine-protein kinase PLK1 (Homo sapiens), P53350 | Plk1 PBD binding of FITC phosphopeptide, fluorescence polarization | Potency, µM, for inactives: max response, negative = inhibition, usual class: inhibitors | 360,000 tested, 2.8% active; note: series mostly up to about 57 µM; nearly all actives have a fitted effect of over 65% in size
TDP1 block: qHTS Assay for Inhibitors of Tyrosyl-DNA Phosphodiesterase (TDP1); recombinant TDP1, AlphaScreen DNA substrate cleavage; 350,000 tested, 0.28% active; Tyrosyl-DNA phosphodiesterase 1 (Homo sapiens), Q9NUW8; Potency, µM (series often up to 130 µM), without a hit: top-dose activity change, negative = inhibition, hits mostly inhibitors; note: nearly all actives have a fitted effect of over 40% in size
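Steps: enzyme plus compound, 15 min RT; add biotin/phosphotyrosine-FITC oligonucleotide (15 nM final), react 5 min; add donor/acceptor beads (10 ug/ml final), 10 min; read AlphaScreen. Tdp1 at 1 nM final.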
DT40 TDP1 no CPT: qHTS for Inhibitors of human tyrosyl-DNA phosphodiesterase 1 (TDP1): qHTS in cells in absence of CPT; DT40 Tdp1-/- hTDP1 cells, no CPT, ATP luminescence, 48 h; Potency, µM (series often up to 46.2 µM), for the others: at the highest dose activity change, negative = growth inhibition, actives largely listed as inhibitors; AID 686978, 2013; 420,000 tested, 15% active; note: nearly all actives have a fitted effect of over 55% in size
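Camptothecin absent (DMSO only). Human TDP1-complemented DT40 knockout cells, 400 cells/well, 37 °C for minimum 48 hr; ATP measured via CellTiter-Glo, 30 min dark incubation, luminescence.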
VDR inh: Inhibitors of the vitamin D receptor (VDR): qHTS; Vitamin D3 receptor (Homo sapiens), P11473; VDR-SRC2-3 peptide fluorescence polarization, 2 h; Potency, µM, for the others: max response, negative = inhibition, actives largely listed as inhibitors; 400,000 tested, 0.93% active
Target sequence (P11473 whole entry, looked up): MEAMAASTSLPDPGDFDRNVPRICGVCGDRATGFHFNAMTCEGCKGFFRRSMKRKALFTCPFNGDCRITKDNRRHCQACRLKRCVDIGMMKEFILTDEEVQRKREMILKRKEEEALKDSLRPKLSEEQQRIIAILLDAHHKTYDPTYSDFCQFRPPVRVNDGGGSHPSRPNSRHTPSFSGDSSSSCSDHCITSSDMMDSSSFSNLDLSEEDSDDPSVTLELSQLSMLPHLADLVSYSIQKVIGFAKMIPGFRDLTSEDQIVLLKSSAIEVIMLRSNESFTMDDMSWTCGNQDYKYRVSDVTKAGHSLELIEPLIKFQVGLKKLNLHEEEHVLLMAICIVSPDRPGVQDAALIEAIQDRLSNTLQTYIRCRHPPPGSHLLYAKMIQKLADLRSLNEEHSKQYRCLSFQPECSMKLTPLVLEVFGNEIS
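Signal is fluorescence polarization, reporting how far test compounds block the interaction of VDR with the SRC2-3 coregulator peptide after a 2 h room-temperature incubation.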
TDP1 cell CPT: qHTS for Inhibitors of human tyrosyl-DNA phosphodiesterase 1 (TDP1): qHTS in cells in presence of CPT | chicken DT40 Tdp1-/-;hTDP1 cells + 20 nM CPT, ATP luminescence, 48 h | Potency, µM (top dose mostly 46.2 µM), inactives show top-dose activity change, negative = growth inhibition, actives largely listed as inhibitors | 420,000 tested, 12% active; note: nearly all actives have a fitted effect of over 55% in size
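Cell growth measured by CellTiter-Glo luminescence after a minimum 48 h, 37 C compound exposure with 20 nM CPT in Tdp1-knockout DT40 cells stably expressing hTDP1, seeded 400/well; qHTS titration format.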
* = called active by the depositor; ? = inconclusive; / = not tested or not shown; [ ] = another dose, or the depositor's remark. Calls come from the whole dose curve; as a rule, active = well fitted curve in the direction sought with a large enough effect; inconclusive = small, poorly fitted or top-dose-only effect, or another doubt; inactive = no such curve, though single readings can be large; an effect the other way counts as inactive or inconclusive. % is set by controls: 0 for no effect and ±100 for the full control effect; potency is the fitted concentration of half-maximal effect.

SMILES	KAT2A inh	PLK1 PBD block	TDP1 block	DT40 TDP1 no CPT	VDR inh	TDP1 cell CPT
CCOc1ccc(CCNC(=O)c2c(C)oc3ncnc(N4CCOCC4)c23)cc1	-1%	/	2%	-27%	2%	?
O=C(c1ccc2c(=O)n3c(nc2c1)CCCCC3)N1CCN(c2ccc(F)cc2)CC1	-11%	-11%	5%	?	15%	-22%
Cc1c(C(=O)NCc2ccccc2Cl)sc2nc3n(c(=O)c12)CCCCC3	-4%	/	10%	26µM*	2%	?
CC1Cc2cc(S(=O)(=O)CCC(=O)Nc3ccc(F)cc3Cl)ccc2N1C(=O)C1CC1 (stereo not given)	-6%	/	6%	13µM*	-7%	23µM*
c1cc(SC2CCCCC2)cc(-c2nc3cnccn3c2NC2CCCCC2)c1	?	20%	-9%	?	-24%	?
CC1Cc2ccccc2N1C(=O)CCS(=O)(=O)c1ccc2c(c1)NC(=O)CS2 (stereo not given)	-4%	19µM*	5%	?	?	23µM*
Fc1ccc(-c2noc3ncnc(NC4CCCCC4)c23)cc1	0%	/	-2%	?	6%	?
N#CC1(NC(=O)CSc2nnc3n2CCCCC3)CCCCC1	0%	2%	0%	-13%	-13%	15%
C[C@@H]1CN([C@@H](C)CO)S(=O)(=O)c2ccc(Br)cc2O[C@@H]1CN(C)C(=O)C1CC1	/	-2%	/	?	/	-3%
COc1cccc(-c2cc(C(=O)Nc3nc4ccccc4s3)c3ccccc3n2)c1	-4%	?	0%	26µM*	14%	16µM*
O=C(NCc1ccccc1Cl)C(=O)NCC(c1ccco1)S(=O)(=O)c1cccs1 (stereo not given)	2%	/	-3%	16µM*	12%	?
CC(=O)OC[C@@H]1O[C@@H](O/N=C2/C[C@@H](O)[C@@H](O)[C@@H]3[C@@H]4C(=O)N(c5cccc(Oc6ccccc6)c5)C(=O)[C@H]4CC[C@@H]23)[C@H](OC(C)=O)[C@H](OC(C)=O)[C@@H]1OC(C)=O	/	/	1%[21 µM]	/	/	/
COc1cccc(OCCn2cc(/C=N/NC(=O)c3ccncc3)c3ccccc32)c1	-6%	-6%	8%	?	0%	?
CC1CN(C(=O)c2cc(S(=O)(=O)N3CCCC3)c(Cl)cc2Cl)CC(C)O1 (stereo not given)	1%	-7%	6%	18µM*	-16%	13µM*
CC(C)(C)NCc1cc(Cl)ccc1OCc1cccs1	0%	7%	-1%	?	8%	15µM*
Oc1ccc2ccccc2c1CNc1cnc2ccccc2c1	-4%	3.4µM*	12%	-28%	-46%	-18%
CS(=O)(=O)c1ccccc1-c1nc(-c2ccc([N+](=O)[O-])cc2)no1	-1%	-8%	6%	2%	-9%	16%
O=S(=O)(Nc1cc(Sc2ncn[nH]2)c(O)c2ccccc12)c1ccccc1	22µM*	2.1µM*	11%	2.1µM*	?	1.2µM*
COc1ccccc1/C=C1\SC(=S)N(CCC(=O)Nc2cccc(O)c2)C1=O	-12%	-8%	9%	?	-21%	-20%
CCc1ccc(CN(Cc2ccco2)c2cnc(S(C)(=O)=O)nc2C(=O)Nc2ccccc2Cl)cc1	-15%	/	7%	?	0%	?
COc1ccc(CNC(=O)COc2ccc(C(=O)c3ccc(F)cc3)cc2)cc1	-2%	-4%	-8%	4.6µM*	5%	2.6µM*
CC(=O)c1cn(CCOc2cc(C)ccc2C)c2ccccc12	2%	2%	/	4.1µM*	5%	3.7µM*
COC(=O)Cn1cnc2c(Cl)nc(F)nc21	-3%	-3%	0%[56.1 µM]	16µM*	-3%	13µM*
O=C(Nc1ccc2c(c1)C(=O)c1ccccc1-2)c1ccccc1	/	2%	/	?	10%	8%
Cc1cc(C)c2nc(N3CCCN(C(=O)c4cnccn4)CC3)c(C#N)cc2c1	-3%	-11%	0%	16µM*	-8%	23µM*
